PubChem BioAssay AID1220 (Sanford-Burnham Center for Chemical Genomics, 2008)
Among all 190,000 compounds or so, about 1,300 (0.68%) were called active. The full list was thinned out, with actives kept by preference. Values without a mark were called inactive. No stated cut-off is given here; in the data, active means inhibition above about 50%; inactive means the rest.

What follows are compounds tested against Mannose-6-phosphate isomerase (Homo sapiens) (UniProt P34949) (assay: human PMI inhibitors, high substrate, primary screen, biochemical, fluorescence intensity, high mannose 6-phosphate (AID 1220)). Conditions: recombinant PMI enzyme, coupled fluorescence intensity; at 20 µM; active compounds read high.
Sequence of Mannose-6-phosphate isomerase (Homo sapiens) (P34949 whole entry, looked up): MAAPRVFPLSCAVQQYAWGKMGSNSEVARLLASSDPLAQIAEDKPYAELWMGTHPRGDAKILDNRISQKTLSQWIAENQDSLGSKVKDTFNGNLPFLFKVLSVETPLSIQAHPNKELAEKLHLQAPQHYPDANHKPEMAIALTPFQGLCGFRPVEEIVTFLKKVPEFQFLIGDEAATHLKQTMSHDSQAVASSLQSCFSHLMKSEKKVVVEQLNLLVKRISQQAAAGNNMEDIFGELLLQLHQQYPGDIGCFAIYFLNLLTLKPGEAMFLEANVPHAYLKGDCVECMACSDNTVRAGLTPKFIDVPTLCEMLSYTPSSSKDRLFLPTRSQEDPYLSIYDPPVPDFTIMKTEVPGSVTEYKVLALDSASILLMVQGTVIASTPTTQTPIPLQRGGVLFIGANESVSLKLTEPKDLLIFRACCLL

SMILES	inhibition
CCN(CC)CCCNC(=O)c1cn(CC)c2ccc(S(=O)(=O)N3CCc4ccccc4C3)cc2c1=O	0%
COc1ccc(NC(=O)CCCN2C(=O)/C(=C\c3ccco3)SC2=S)cc1	13.4%
CCOc1ccccc1NC(=O)COC(=O)C(CC)c1ccccc1 (centres undefined)	64.5% (active)
NC1=NC(=O)C(CC(=O)NCc2ccccc2)S1 (centres undefined)	-10.3%
CCOc1ccc(N=C2NN=C(c3cc(C)n(CC4CCCO4)c3C)CS2)cc1 (centres undefined)	-81.4%
COc1ccc(C(=O)NCc2ccc(Cl)c(Cl)c2)cc1OC	-0.1%
CC(C)NC(=S)Nc1ccc2[nH]c(=O)[nH]c2c1	-22%
O=[N+]([O-])c1ccc(N2CCOCC2)cc1SCc1ccco1	68.5% (active)
O=S(=O)(c1ccccc1)c1nc(NCc2cccnc2)sc1Cl	-5.8%
CS(=O)(=O)c1ccc2nc(N)sc2c1	6.1%
O=C1CC(c2ccc(F)cc2)CC2=C1C=Nc1ccccc1N2 (centres undefined)	-4.8%
O=[N+]([O-])c1cc2oc3c(c2c(C=NCc2ccccc2)c1O)CCCC3	50.7% (active)
CCOc1ccc(NC(=O)C2CC(C)=C(C)CC2C(=O)O)cc1 (centres undefined)	0.7%
O=C(Nc1ccccc1)C1=C[C@@H](c2coc3ccccc3c2=O)C[C@@H](OCCCCO)O1	10.1%
CCN(CC(=O)Nc1ccc2c(c1)OCCO2)CC(=O)Nc1ccc2c(c1)OCO2	5.7%
CC(NC(=O)c1cc(-c2ccc(Br)cc2)on1)c1ccccc1 (centres undefined)	-3.3%
C#CCOCCOCCOCCNc1nc(N2CCN(C(=O)[C@H]([C@@H](C)CC)n3cc(CCCCN)nn3)CC2)nc(N2CCN(C(=O)[C@H](C)n3cc(CCC(=O)O)nn3)CC2)n1	-27.7%
Nc1cc(Cl)ccc1Oc1ccccc1	-2.5%
COc1ccc(/C=N/Nc2cc(N3CCCC3)nc(N3CCCC3)n2)cc1	49%
COc1ccc(N2C(=O)CC(n3c(CCCCO)nc4ccccc43)C2=O)cc1 (centres undefined)	-9.5%
S=C(NCc1ccc2c(c1)OCO2)Nc1ccc2nsnc2c1	53.7% (active)
Cn1cc(S(=O)(=O)CC(=O)N2CCCc3ccccc32)c2ccccc21	6.6%
CN1C(=O)N(C)c2ccc(C=O)c3cccc1c23	63.6% (active)
CCn1c(CNc2ccc(F)cc2)nnc1SCC(=O)N1CCCc2ccccc21	27.9%
CCc1cccc(NC(=O)CS(=O)Cc2nc(-c3ccc(C)cc3)oc2C)c1 (centres undefined)	6.8%

SMILES	inhibition
CN1C(=O)CC(Nc2cccc3cccc(N)c23)C1=O (centres undefined)	49.7%
COc1ccccc1-c1nc2ccccc2nc1-c1ccccc1	12.5%
O=C(N/N=C\c1ccc(-c2ccccc2[N+](=O)[O-])o1)C1COc2cc3ccccc3cc2O1 (centres undefined)	65.2% (active)
CCOC(=O)c1cc2c(C)n(-c3ccc(N(C)C)cc3)c(C)c2cc(C(=O)OCC)c1=O	37.3%
O=C(NCC(=O)N1CCN(S(=O)(=O)c2cccs2)CC1)c1ccc(Cl)cc1	5.3%
O=C(Nc1ccc2oc(Cc3ccc(Cl)cc3)nc2c1)c1cccnc1	7.7%
Cc1cccnc1CCNC(=O)CCc1nnc(CCc2ccccc2)o1	17.7%
CCOC(=O)c1c(-c2ccc(C)s2)csc1NC(=O)c1cccs1	-3.8%
COCCNC(=O)c1ccc2c(c1)NC(=O)CS2	53.7% (active)
CCC(C)(C(=O)NC1CCCC1)N(Cc1cccs1)C(=O)c1ccccn1 (centres undefined)	59.3% (active)
COc1ccc(/C(O)=C2/C(=O)C(=O)N(CC3CCCO3)C2c2ccc(O)c(OC)c2)cc1 (centres undefined)	5.8%
Oc1ccc2ccccc2c1C=Nc1ccc(Cl)cn1	75.2% (active)
O=C(O)CSc1nnc(-c2ccncc2)n1CCc1ccccc1	-5.1%
O=C(Nc1ccc(S(=O)(=O)NCc2ccccc2)cc1)Nc1ccc2c(c1)OCO2	8.6%
O=C(Cc1cccs1)NC(c1ccccc1)c1ccccc1	-1.3%
Cc1cc(/C=C(\C#N)C(=O)NC2CCCCCC2)c(C)[nH]1	1.5%
Cc1nc2c(c(=O)n1CCC1=CCCCC1)c1nc3ccccc3nc1n2/N=C/c1ccco1	15.8%
O=C(c1ccc(S(=O)(=O)c2ccccc2)cc1)N1CCc2ccccc2C1	60.2% (active)
Cc1ccc(NC(=O)c2ccc(Nc3c([N+](=O)[O-])cc([N+](=O)[O-])cc3[N+](=O)[O-])cc2)cc1	3.9%
Cc1c(NC(=O)C2CCCO2)cccc1[N+](=O)[O-] (centres undefined)	0.2%
Clc1ccccc1Cc1noc(CN2CCCCC2CCc2ccccn2)n1 (centres undefined)	16.4%
CCC1CCCCN1C(=O)c1sc2ncnc(N(CC)CC)c2c1C (centres undefined)	-1.9%
Cc1ccc(NC(=O)CN2C(=O)NC(C)(CCc3ccccc3)C2=O)cc1 (centres undefined)	26.7%
O=C(CSc1nc2ccccc2c(=O)n1-c1ccccc1)N1CCc2ccccc2C1	8%
O=C(CCNC(=O)Cn1ccc2ccccc2c1=O)NCCCN1CCN(c2ccccc2F)CC1	54.6% (active)

SMILES	inhibition
CCn1cc(C(=O)N2CCc3ccccc32)c(=O)c2cc(S(=O)(=O)N3CCCCCC3)ccc21	5.7%
CC1(C)CC2CC(C)(CN2Cc2c(O)ccc3ccccc23)C1 (centres undefined)	66.3% (active)
CC(=O)c1c(C)[nH]c(C(=O)N2CCc3ccccc3C2)c1C	12.7%
O=C(CN(C(=O)Cn1nnc(-c2ccccc2F)n1)c1cccc2c1CCCC2)NCc1ccccc1	28.1%
CCc1cccc(C)c1NC(=O)CO/N=C(\C)c1cc2ccccc2o1	60.5% (active)
CCOc1cc(NC(=O)c2cccs2)c(OCC)cc1NC(=O)CCC(=O)NCCN1CCOCC1	10.6%
O=C(CN1CCN(Cc2ccccc2)CC1)N1CCCc2c1c(=O)oc1ccc(O)cc21	3.1%
Cc1ccc(NCN2C(=O)C3C4C=CC(C4)C3C2=O)cc1 (centres undefined)	16.9%
O=c1cc(CCl)nc2sc3ccccc3n12	-13.1%
Cc1ccc2nsnc2c1NS(=O)(=O)c1c(C)ccc2nsnc12	30.6%
O=C(OC1CCN(c2ncc(C(F)(F)F)cc2Cl)CC1)c1ccc(Cl)cc1	7.7%
COc1ccc(N2CCC(CNC(=S)Nc3cccc(C)c3)C2)cc1 (centres undefined)	50.4% (active)
COc1ccc(N/C=C/C(=O)C(F)(F)F)cc1	14.6%
CCOC(=O)c1cnc(SC2CC(=O)N(c3ccccc3)C2=O)nc1N (centres undefined)	0.1%
COCCn1c(N)c(C(=O)NCc2cccs2)c2nc3ccccc3nc21	62.5% (active)
O=c1c(N2CCOCC2)nsnc1N1CCOCC1	53.3% (active)
Cc1cccc[n+]1C1C(c2ccccc2)C(C#N)=C(C(=C=[N-])C#N)NC1(O)C1CC1 (centres undefined)	50.8% (active)
Oc1ccc2ccccc2c1/C=N/Nc1ccccc1	-35.6%
Brc1ccc(-c2nc(-c3ccccn3)no2)o1	-1.3%
CN(C)S(=O)(=O)c1ccc(C(=O)Nc2cc(=O)n(C)c(=O)n2C)cc1	3.9%
O=C(Cn1nc(-c2ccccc2)ccc1=O)Nc1cccc(NC(=O)c2ccccn2)c1	-11.7%
COc1cc(/C=N/NC(=O)C(Cc2c[nH]c3ccccc23)NC(=O)OCC(C)C)cc([N+](=O)[O-])c1O (centres undefined)	6.2%
O=C(COc1cccc(C(F)(F)F)c1)N1CCN(c2ccccc2O)CC1	-5.8%
O=C(c1sc2ccccc2c1Cl)N(Cc1ccccc1Cl)C1CCS(=O)(=O)C1 (centres undefined)	1.4%
C=CCSc1nc(-c2ccc3c(c2)OCO3)cc(C(F)(F)F)c1C#N	11.5%

SMILES	inhibition
Cc1ccc(-n2nc3ccc(N)cc3n2)cc1	31.3%
O=CN1CCN(C(C(=O)NC2CCCC2)c2cc3c(cc2[N+](=O)[O-])OCO3)CC1 (centres undefined)	31.4%
COc1ccc(CN=Cc2c(C(F)(F)F)[nH][nH]c2=O)cc1	-0.7%
CCCCC(=O)OCC(=O)c1[nH]c(C)c(C(C)=O)c1C	-12%
O=C(Nc1ccccc1)c1ccc(NCCN2CCOCC2)c(S(=O)(=O)N2CCOCC2)c1	1.4%
CCOc1cc(N2CCOCC2)c(OCC)cc1NC(=O)C(C)(C)C	27.9%
Nc1nc(SCC(=O)NCCO)nc2sc3c(c12)CCCC3	5.1%
Oc1c(Cl)cccc1C=Nc1cc(C(F)(F)F)ccc1N1CCCC1	7.1%
CN1C(=S)SC(N(O)C(=O)Nc2ccccc2)C1(C)C (centres undefined)	10.2%
Cc1ccc(-c2cc(-c3ccccc3)nc(Cl)n2)cc1	12.5%
CCOC(=O)N1CCN(C(=O)Nc2ccc3nc(-c4ccccn4)c(-c4ccccn4)nc3c2)CC1	25.7%
Cc1c(C(=O)NC(C)CCc2ccccc2)cccc1[N+](=O)[O-] (centres undefined)	10.1%
O=C(Nc1nc(-c2ccc(Cl)cc2Cl)cs1)c1ccc(OCC2CCCO2)cc1 (centres undefined)	11.1%
COc1ccc(-n2c(Cn3c(=O)sc4ccccc43)nnc2SCC(=O)N2CCCC2)cc1	-4.6%
O=C(N/N=C/c1ccncc1)c1cccc(NC(=O)c2ccc(Cl)cc2)c1	-140%
CCOc1c(O)ccc(C2NC(=O)NC(C)=C2C(=O)OC)c1[N+](=O)[O-] (centres undefined)	50.9% (active)
COc1ccc(OC)c(-c2c3cc(O)c(=O)cc-3oc3cc(O)c(O)cc23)c1	55.4% (active)
CN(Cc1ccccc1)c1ccc(S(=O)(=O)N2CCC(C(=O)O)CC2)cc1[N+](=O)[O-]	10.6%
Cc1c(CNC(=O)c2cnn3c2NC(c2ccc(Br)cc2)CC3C(F)(F)F)cnn1C (centres undefined)	11.4%
COC(=O)C1C(=O)c2c([nH]c(C(=O)OC3CCCC3C)c2C)CC1C (centres undefined)	12.3%
CC(C)(C)N(NC(=O)OCc1ccccc1)C(=O)c1ccccc1	2.3%
CCOc1cc(N2CCOCC2)c(OCC)cc1NC(=O)c1nc2nc(C)cc(C)n2n1	14.6%
COc1cc(N)cc(NC(=O)c2ccncc2)c1	50.4% (active)
COc1ccc(O)c(C=Nc2cc(NC(C)=O)c(Cl)cc2Cl)c1	19.4%
